Source: PubChem BioAssay (National Center for Advancing Translational Sciences (NCATS))
Only some compounds are listed: those with a hit (about 18% of all), similar ones and a draw of the others.
TDP1 block: qHTS Assay for Inhibitors of Tyrosyl-DNA Phosphodiesterase (TDP1). Tyrosyl-DNA phosphodiesterase 1 (Homo sapiens), Q9NUW8. recombinant TDP1, AlphaScreen DNA substrate cleavage. Potency, µM (series often up to 130 µM), for inactives: top-dose activity change, negative = inhibition, most hits filed as inhibitors. 0.28% of 350,000 active. AID 485290, 2010; further: potency means the concentration at half of the fitted maximal effect; on the % scale 0 is the no-effect control and ±100 the full control effect; nearly all actives have a fitted effect of over 40% in size
Target sequence (Q9NUW8 whole entry, looked up): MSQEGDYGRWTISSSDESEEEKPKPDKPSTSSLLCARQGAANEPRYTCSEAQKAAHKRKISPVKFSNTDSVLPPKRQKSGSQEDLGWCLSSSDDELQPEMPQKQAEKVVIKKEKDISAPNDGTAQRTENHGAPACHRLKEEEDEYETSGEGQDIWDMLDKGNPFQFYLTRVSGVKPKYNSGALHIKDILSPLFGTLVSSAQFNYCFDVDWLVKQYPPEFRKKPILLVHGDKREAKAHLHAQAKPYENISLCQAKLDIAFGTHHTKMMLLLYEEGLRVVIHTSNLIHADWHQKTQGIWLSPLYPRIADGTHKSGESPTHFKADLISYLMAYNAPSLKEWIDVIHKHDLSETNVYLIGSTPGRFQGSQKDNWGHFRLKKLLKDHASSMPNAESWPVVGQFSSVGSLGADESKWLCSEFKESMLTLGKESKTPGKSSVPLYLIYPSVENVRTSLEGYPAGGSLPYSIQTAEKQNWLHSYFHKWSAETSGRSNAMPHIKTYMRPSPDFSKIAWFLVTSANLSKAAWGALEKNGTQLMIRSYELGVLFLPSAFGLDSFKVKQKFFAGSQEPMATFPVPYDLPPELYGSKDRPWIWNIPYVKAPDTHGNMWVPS
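Recombinant human Tdp1 (E. coli-expressed, 1 nM final) preincubated with compounds 15 min at room temperature, then 5'-biotin/3'-phosphotyrosine-FITC DNA substrate (15 nM final) added for 5 min. AlphaScreen beads (10 ug/ml final) added 10 min; cleavage lowers signal.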
TDP1 cell CPT: qHTS for Inhibitors of human tyrosyl-DNA phosphodiesterase 1 (TDP1): qHTS in cells in presence of CPT; chicken DT40 Tdp1-/-;hTDP1 cells + 20 nM CPT, ATP luminescence, 48 h; Potency, µM (top dose mostly 46.2 µM), for the others: top-dose activity change, negative = growth inhibition, most hits filed as inhibitors; 12% of 420,000 active; further: potency means the concentration at half of the fitted maximal effect; on the % scale 0 is the no-effect control and ±100 the full control effect; nearly all actives have a fitted effect of over 55% in size
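Chicken DT40 Tdp1-/- cells stably complemented with human TDP1 were seeded at 400 cells/well in medium containing 20 nM camptothecin, exposed to pin-transferred compounds, and grown at 37 °C for at least 48 hr. Viability was read as ATP luminescence.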
TDP1 cell noCPT: qHTS for Inhibitors of human tyrosyl-DNA phosphodiesterase 1 (TDP1): qHTS in cells in absence of CPT. DT40 Tdp1-/- hTDP1 cells, no CPT, ATP luminescence, 48 h. Potency, µM (titrated, usually from 46.2 µM), inactives show top-dose activity change, negative = growth inhibition, most hits filed as inhibitors. 15% of 420,000 active. AID 686978, 2013; further: potency means the concentration at half of the fitted maximal effect; on the % scale 0 is the no-effect control and ±100 the full control effect; nearly all actives have a fitted effect of over 55% in size
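Compound effects on proliferation are scored in DT40 Tdp1-/-;hTDP1 cells in the absence of CPT. ATP levels (CellTiter-Glo luminescence) are recorded after a ≥48 hr, 37 °C incubation.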
HepG2 viability: qHTS for Inhibitors of TGF-b: Cytotox Counterscreen. 0.76% of 410,000 active. HepG2 CAGA-GFP viability, ATP luminescence, 18 h. Potency, µM (doses to about 46.1 µM), without a hit: top-dose activity change, negative = cytotoxicity, most hits filed as cytotoxic. AID 588856, 2011; further: potency means the concentration at half of the fitted maximal effect
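CellTiter-Glo luminescence gave cytotoxicity after 18 hours at 37 degrees C. The cells were HepG2 CAGA-GFP in 1% FBS DMEM, stimulated with 500 pg/mL TGF-beta after compound addition. %Activity was normalised to no-cell wells (complete cell-killing) and DMSO (no toxicity), and curves were fitted and classified.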
TGFb inhibitor: qHTS for Inhibitors of TGF-b. HepG2 CAGA-GFP TGF-b/SMAD3 reporter, GFP fluorescence, 18 h; TGF-beta stimulated, 500 pg/mL final. Potency, µM (top dose mostly 46.1 µM), without a hit: at the highest dose activity, negative = inhibition, hits mostly inhibitors. 1.2% of 410,000 active; further: potency means the concentration at half of the fitted maximal effect; on the % scale 0 is the no-effect control and ±100 the full control effect; nearly all actives have a fitted effect of over 65% in size
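Inhibition was scored as loss of TGF-beta-induced (500 pg/mL final, 18 hours, 37 degrees C) GFP in HEPG2 cells carrying a CAGA-GFP reporter, in DMEM with 1% FBS. Well GFP was summed per cell; Activity was normalised to unstimulated and stimulated DMSO wells, then concentration-response fitting.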
IL-1B inflam inh: qHTS for Inhibitors of Inflammasome Signaling: IL-1-beta AlphaLISA Primary Screen; activity change, % at 57.5 µM; AID 743279, 2014; THP-1 LPS/ATP IL-1B secretion, AlphaLISA, 16 h; hits give low values; 4.7% of 360,000 active; in the data active means activity change below about -50%; inconclusive means mostly about -30% to -49%; further: on the % scale 0 is the no-effect control and ±100 the full control effect
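THP-1 cells pretreated 1 hr with compounds (up to 57.5 uM final), then stimulated with LPS (250 ng/mL final) plus ATP (1.25 mM final); secreted IL-1B measured by AlphaLISA after 16 hr, decreased signal indicating inhibition.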
The depositor's hits bear a star; ? = inconclusive; . = no result given; [ ] = remark or other dose. Unless noted, the call rests on the fitted dose curve; in most records, active means well fitted curve in the direction sought with a large enough effect; inconclusive means small, poorly fitted or top-dose-only effect, or another doubt; inactive means no such curve, though single readings can be large; an effect the other way counts as inactive or inconclusive.

SMILES	TDP1 block	TDP1 cell CPT	TDP1 cell noCPT	HepG2 viability	TGFb inhibitor	IL-1B inflam inh
O=C(N/N=C/c1ccc(O)cc1O)c1ccc(NC(=O)C2CCCCC2)cc1	-2%	6.5µM*	7.3µM*	-100%	?	267
Nc1nc(SCCO)[nH]c(=O)c1NC(=O)c1ccco1	0%	-20%	0%	-2%	-7%	11
O=C1NC[C@H](c2ccccc2)OC(=O)[C@H](Cc2ccc(F)cc2)C/C=C\C[C@@H]1CC(=O)N(CCO)Cc1ccccc1	1%	21µM*	16µM*	3%	?	-21
CCOC(=O)N1CCN(C(=O)CN(C)S(=O)(=O)c2ccc(Cl)cc2)CC1	1%[0.0935 µM]	1%	9%	5%	2%	27
COc1cccc([C@@H]2Oc3ccc(Br)cc3C(=O)[C@H]2OC(=O)N[C@H](C)C2CCCCC2)c1	9%	.	.	.	.	.
O=C(NC12CC3CC(CC(C3)C1)C2)C1CC(=O)N(c2ccc(Br)cc2)C1 (centres undefined)	1%	13µM*	23µM*	-1%	2%	5
CCC1CCCCN1CCCNC(=O)C1CCN(Cc2nc(-c3ccc(Cl)cc3)oc2C)CC1 (centres undefined)	4%	3.7µM*	2.6µM*	-75%	?	-90*
Cc1ccc(NC(=O)c2cccn2-c2nnc(N3CCCCC3)s2)cc1Cl	3%	?	?	-33%	?	.
Cc1cc(C)nc(Sc2ccc(/C=C(\C#N)C(N)=O)o2)n1	-3%	0%	7%	10%	-13%	3
O=C(c1ccco1)N1CCN(c2nc3ccc(Cl)cc3s2)CC1	0%	?	23µM*	-30%	-22%	.
C/C=C(/C)C(=O)O[C@@H]1c2cc3c(c(OC)c2-c2c(cc(OC)c(OC)c2OC)[C@@H](OC(C)=O)[C@@H](C)[C@H]1C)OCO3	-2%	18µM*	16µM*	-3%	10%	1
O=c1[nH]c2cc(S(=O)(=O)CCO)ccc2o1	-14%	-1%	17%	-2%	0%	3
Cc1cc2nnc(SCC(=O)NCC3CCCO3)n2c2ccccc12 (centres undefined)	-2%	7%	-12%	-25%	-2%	-15
c1ccc2c(N3CCCCC3)ncnc2c1	5%	?	21µM*	-14%	-16%	27
Cc1nnc(SCC(=O)Nc2ccc3c(c2)OCO3)n(N)c1=O	5%	2%	-23%	-11%	0%	-7
Cc1ccccc1NC(=O)CCCSc1nc2ccccc2s1	2%	?	?	-26%	-6%	6
CCOC(=O)C1CCN(C(=O)CN2C(=O)COc3ccc(C(C)(C)C)cc32)CC1	2%	-12%	?	1%	-12%	-7
CCC(=O)N1c2ccccc2CC1C(=O)NCCCN1CCN(c2cc(C)ccc2C)CC1 (centres undefined)	4%	21µM*	?	0%	-10%	.
Cc1ccc(C)c(N2CCN(C(=O)c3ccccc3Br)CC2)c1	5%	21µM*	16µM*	-39%	-15%	?
COC(=O)c1c(NC(=O)COc2ccc(Cl)cc2)sc2c1CC(C)(C)NC2(C)C	-8%	2.9µM*	3.7µM*	-21%	-1%	-97*
CCc1ccccc1NC(=S)N=Nc1c(O)n(C)c2ccc(S(=O)(=O)N3CCOCC3)cc12	-8%	5.2µM*	5.8µM*	-16%	?	0
Cc1ccc(NC(=S)N(CCN2CCOCC2)Cc2ccccc2F)cc1Cl	6%	-19%	?	-25%	10%	4
COC(=O)C1C(O)=C(C(C)=Nc2cccc3ccccc23)C(=O)CC1(C)C (centres undefined)	2%	?	?	-37%	?	67
Cc1ccc(NC(=O)c2nn(C34CC5CC(CC(C5)C3)C4)cc2[N+](=O)[O-])cc1	-4%	23µM*	?	-4%	3%	-24
CCOC(=O)c1ccc(NS(=O)(=O)c2cn(C)cn2)cc1	0%	-1%	-17%	3%	-6%	0
SMILES	TDP1 block	TDP1 cell CPT	TDP1 cell noCPT	HepG2 viability	TGFb inhibitor	IL-1B inflam inh
Cc1cccc(NC(=O)CSc2nnc(-c3ccco3)c(-c3ccco3)n2)c1C	?	-7%	?	-7%	-11%	-87*
Cc1cccc(N(Cc2ccccc2)C(=O)C2CCN(C(=O)c3ccccc3C)CC2)c1	3%	12µM*	5.8µM*	-12%	?	0
O=C(Nc1ccc(Cl)cc1Cl)[C@@H]1CC=C[C@@H]2CCN(C3CCCCC3)C(=O)[C@@H]21	.	16µM*	18µM*	-8%	-6%	.
CCc1ccccc1NC(=S)NCC1CCN(c2ccc(OC)cc2)C1 (centres undefined)	12%	?	21µM*	-4%	?	-7
COC(=O)[C@@]12CCCCN1[C@H](c1ccc(-c3ccc(Cl)c(Cl)c3)cc1)[C@H]1C(=O)N(C)C(=O)[C@H]12	0%	12µM*	16µM*	-19%	11%	0
COc1ccccc1CNc1ncncc1-c1ccccc1C	32µM*	-13%	-15%	.	.	.
CCN(CC)CCN(C(=O)c1ccc(S(=O)(=O)N2CCCC2)cc1)c1nc2cc(C)cc(C)c2s1	8%	?	?	-29%	-24%	?
Cc1nn(Cc2c(F)c(F)c(F)c(F)c2F)c(C)c1NC(=O)c1ccc(COc2ccc(Cl)cc2Cl)o1	3%	21µM*	15µM*	-5%	?	-63*
O=C(Nc1ccc(S(=O)(=O)Nc2cnc3ccccc3n2)cc1)c1cccc(OC(F)F)c1	.	-19%	-28%	-46%	?	30
Clc1cccc(-c2cccc3nccn23)c1	.	23µM*	21µM*	-14%	-3%	16
CC(=O)Nc1cccc(NC(=O)c2cc3ccccc3o2)c1	0%	16µM*	21µM*	-44%	1%	-3
Cc1cc(C(=O)COC(=O)c2ccccc2O)c(C)n1CC1CCCO1 (centres undefined)	9%	?	-25%	-3%	-7%	-7
C(=Nc1cnc2ccccc2c1)c1ccc2ccccc2n1	.	?	-77%	-19%	5%	.
